Data on 62 compounds can be found in PubChem BioAssay AID574 (The Scripps Research Institute Molecular Screening Center, 2007).

In all, about 65,000 compounds went through this assay and about 450 (0.69%) were called active.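 How the source made its calls: active means activation above a set limit, the screen-wide mean activation plus 3 SD (cut at about 8.5% in these data); inactive means the rest.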 The full list was thinned out, with actives kept by preference.

Chain of 5-hydroxytryptamine receptor 1E (Homo sapiens) (P28566 whole entry, looked up): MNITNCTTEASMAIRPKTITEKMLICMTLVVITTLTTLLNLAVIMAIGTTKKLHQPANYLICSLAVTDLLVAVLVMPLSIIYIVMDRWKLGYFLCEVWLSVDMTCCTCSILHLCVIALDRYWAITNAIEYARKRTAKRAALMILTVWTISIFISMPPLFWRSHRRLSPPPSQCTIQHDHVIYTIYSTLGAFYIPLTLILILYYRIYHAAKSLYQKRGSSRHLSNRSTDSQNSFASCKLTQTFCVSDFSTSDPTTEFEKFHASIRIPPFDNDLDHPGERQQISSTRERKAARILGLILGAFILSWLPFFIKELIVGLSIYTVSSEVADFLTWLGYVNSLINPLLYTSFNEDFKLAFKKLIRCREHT

The assay has as its target 5-hydroxytryptamine receptor 1E (Homo sapiens) (UniProt P28566). Briefly: activation of human serotonin 5HT1E receptor – cell-based, HTS, primary screen (AID 574).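 Further: 100% = positive control agonist at 1 µM giving full maximal response.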 The conditions noted are these: CHO 5-HT1E Ga15 NFAT-bla reporter, FRET; at 6 µM; stronger effect = higher value; 0% DMSO wells, 100% control agonist wells.
Take `Cc1cccc(N2CCN(Cc3c(C)n(C)n(-c4ccccc4)c3=O)CC2)c1C`: the activation was 41.4% (active).

For `Cn1c(C(=O)NCCCN2CCN(c3cccc(Cl)c3)CC2)cc2c(=O)n(C)c3ccccc3c21`, the activation was 14.6% (active).

Regarding `COc1ccc(/C(O)=C2/C(=O)C(=O)N(c3nc(C)c(C)s3)C2c2ccco2)cc1` (configuration not stated), the activation was 0.5% (inactive).

As to `Cn1c(CN2CCOCC2)nc2cc(NC(=O)c3ccc(Cl)cc3)ccc21`, the activation is 0.6% (inactive).

As to `COc1ccc2c(c1)OC(O)(C(F)(F)C(F)F)CC2=O` (configuration not stated), the activation was 12% (active).

For the compound `Cc1ccc(-c2cc(C(F)(F)F)n3nc(C(=O)N4CCCC4)cc3n2)cc1`, the activation is 0.8% (inactive).

In the case of `CCc1nnc(NC(=O)CSc2nc3c(c(=O)n2-c2ccccc2OC)SCC3)s1`, the activation is -0.6% (inactive).

Turning to `CC(C)=C(NC(=O)c1ccco1)C(=O)NCCc1nc2ccccc2[nH]1`, the activation was 1.5% (inactive).

As to `Cn1nc(-c2ccc(N3CCOCC3)c(NC(=O)c3ccccc3)c2)c2ccccc2c1=O`, the activation is -1% (inactive).

For the compound `N#Cc1nc(Cc2cccc3ccccc23)oc1NCc1ccc2c(c1)OCO2`, the activation is 10.4% (active).

Turning to `COC(=O)c1ccc(CSc2nc3ccccc3c(=O)n2-c2cccc(OC)c2)o1`, the activation was 1.3% (inactive).

For the compound `Cc1ccc(C(C(=O)NCc2ccco2)N(CC2CCCO2)C(=O)Cn2nnc3ccccc32)cc1` (configuration not stated), the activation was 0.3% (inactive).

With `O=C(Cn1cc2c(n1)CCCCC2)NCCN1CCOCC1`, the activation was 9.7% (active).

Consider `CCOc1ccc(Cn2c(SCCCCC#N)nc3c2c(=O)n(C)c(=O)n3C)cc1OCC`, for which the activation was 0.1% (inactive).

Consider `Cc1ccc(S(=O)(=O)N2C3C=CC(C3)C2C(=O)O)cc1` (configuration not stated), for which the activation is -0.4% (inactive).

Regarding `CC(C)Cn1c(CCC(=O)O)ccc1-c1cccs1`, the activation is 0.6% (inactive).

Consider `CC(CCO)Nc1nc2c([nH]1)c(=O)n(C)c(=O)n2C` (configuration not stated), for which the activation is -1.6% (inactive).

On to `O=S(=O)(NCc1ccccc1Cl)c1cnc[nH]1`, for which the activation is 0.3% (inactive).

`O=C(CCn1c(=O)[nH]c2ccccc2c1=O)NCCCN1CCN(c2cccc(Cl)c2)CC1`: the activation was 11.7% (active).

In the case of `COc1ccc(S(=O)(=O)Nc2c(C)n(C)n(-c3ccccc3)c2=O)cc1`, the activation was -1.6% (inactive).

As to `COc1ccccc1-n1cnc2cc(C(=O)NCC3CCCO3)ccc21` (configuration not stated), the activation is 0% (inactive).

Take `CCC(=O)Nc1nc(OC)cc(OC)n1`: the activation is -0.6% (inactive).

As for `O=S(=O)(c1ccc(OCC(O)CN2CCN(c3ccccc3Cl)CC2)cc1)N1CCOCC1` (configuration not stated), the activation is 1.6% (inactive).

Turning to `c1n[nH]c(NCc2ccc3c(c2)OCO3)n1`, the activation was -0.5% (inactive).

Regarding `O=C1NC(c2ccncc2)Nc2sc3c(c21)CCCC3` (configuration not stated), the activation is 0.1% (inactive).

`C=CCC(NCCCO)c1cccc(OC)c1OC` (configuration not stated): the activation was 10.3% (active).

Take `CCOCC(=O)NCc1ccc2c(c1)cc(C)n2C`: the activation was 0.7% (inactive).

In the case of `CCOc1c(OC)cc(C2C(C#N)=C(N)Oc3n[nH]c(-c4ccncc4)c32)cc1OC` (configuration not stated), the activation was 0.7% (inactive).

For `CN1CCN(CCCNC(=O)c2cc3c(=O)oc4ccccc4c3s2)CC1`, the activation is 14.9% (active).

For the compound `O=C(c1cccc(C(=O)N2CCN(c3ccc(F)cc3)CC2)c1)N1CCN(c2ccc(F)cc2)CC1`, the activation was 0.7% (inactive).

In the case of `Clc1ccc(C=NC23CN4CN(CN(C4)C2)C3)cc1`, the activation is -0.1% (inactive).

On to `Cn1c(=O)cc(OCCCC(=O)N2CCN(Cc3ccc4c(c3)OCO4)CC2)c2ccccc21`, for which the activation is 0.8% (inactive).

On to `O=C(CC(Cc1ccccc1)C(=O)O)NCCc1ccc2c(c1)OCO2` (configuration not stated), for which the activation is 10.3% (active).

As for `CCOC(=O)c1sc(NC(=O)CCN2CCOCC2)c(C(=O)OCC)c1C`, the activation is -0.8% (inactive).

`CCn1c(=N)c(S(=O)(=O)c2ccc(F)cc2)cc2c(=O)n3ccccc3nc21`: the activation is 4.4% (inactive).

In the case of `CCC(C)Sc1nc2c(c(=O)[nH]c(=O)n2C)n1CC(O)COc1cccc2ccccc12` (configuration not stated), the activation was 1.1% (inactive).

For `CCCCOc1ccccc1/C=c1/sc2nc(-c3oc4ccccc4c3C)nn2c1=O`, the activation was 0.1% (inactive).

As to `NC(CSC12CC3CC(CC(C3)C1)C2)C(=O)O` (configuration not stated), the activation is 0.4% (inactive).

For `Cc1c(CN2CCC(C)CC2)c(=O)n(-c2ccccc2)n1C`, the activation was -0.1% (inactive).

For the compound `COCCCN1C(=O)c2ccc(C(=O)Nc3ccc(OC)cc3OC)cc2C1=O`, the activation was -0.6% (inactive).

On to `CN(C)CCCn1c(N)c(C#N)c2nc(C#N)c(C#N)nc21`, for which the activation is 3.5% (inactive).

Consider `COc1ccc(C(=O)N(Cc2ccc(N(C)C)cc2)C2CCS(=O)(=O)C2)cc1` (configuration not stated), for which the activation is 0.3% (inactive).

For the compound `CC1CCCC(C)N1CCCNC(=O)c1cc2c(=O)n(C)c3ccccc3c2n1C` (configuration not stated), the activation is 0.8% (inactive).

Turning to `COc1ccccc1C(=O)N1CCN=C1SCc1cccnc1`, the activation was -0.4% (inactive).

For the compound `CC(c1ccccc1)n1c(NCCCn2ccnc2)nc2c1c(=O)[nH]c(=O)n2C` (configuration not stated), the activation is -0.6% (inactive).

Consider `O=c1nc(N2CCOCC2)nc2n1CCO2`, for which the activation is 0.6% (inactive).

Consider `COc1cccc2cc(C(=O)N(C)C)c(=O)oc12`, for which the activation was 0.2% (inactive).

On to `CCCOc1ccccc1C(=O)NCCCC(=O)O`, for which the activation is 0% (inactive).

As to `CCn1c(CNc2ccc(OC)cc2)nnc1SCC(=O)c1ccc(OC)cc1`, the activation is 0.6% (inactive).

Consider `O=C(CCn1c(=S)[nH]c2ccccc2c1=O)NCCCN1CCCC1=O`, for which the activation was -0.3% (inactive).

For `Cc1nnc(SCc2ccc(C(=O)c3ccc(Cl)cc3)o2)n1-c1ccccc1`, the activation is 0.9% (inactive).

On to `Cc1c2cnn(-c3ccccc3)c(=O)c2c(C)n1CCCC(=O)N1CCN(C)CC1`, for which the activation is 1% (inactive).

For `C=C(C)CSc1nc(N)c2c3c(sc2n1)CCC3`, the activation is 0.3% (inactive).

For `O=C(COc1ccccc1)NCc1ccc2c(c1)OCO2`, the activation was -0.5% (inactive).

Take `Cc1nc(NCCN)c(C#N)c2c1COC(C)(C)C2`: the activation was -0.4% (inactive).

Consider `Cc1cc(C(=O)OCC(=O)c2c(N)n(C)c(=O)n(C)c2=O)c(C)o1`, for which the activation is 0.7% (inactive).

In the case of `CCCS(=O)(=O)N1CCCC(C(=O)NCc2ccco2)C1` (configuration not stated), the activation was 0.6% (inactive).

`Cn1c(=O)cc(SCC(=O)N2CCCC2)c2cc(Cl)ccc21`: the activation was -0.2% (inactive).

Take `CCOC(=O)CSc1nc2sc3c(c2c(=O)[nH]1)CC(C)(C)OC3`: the activation is -0.1% (inactive).

As to `CN(C)CCNC(CC(=O)Nc1ccc(Cl)c(Cl)c1)C(=O)O` (configuration not stated), the activation is 0.3% (inactive).

For `CCN(CCCNC(=O)C1CCN(S(=O)(=O)c2cnc[nH]2)CC1)c1ccccc1`, the activation was -0.1% (inactive).

For `O=C(CCS(=O)(=O)Cc1ccccc1F)NCCCN1CCCCC1`, the activation is -1.2% (inactive).
